Measured values reported in PubChem BioAssay AID1508600 (Functional Genomics Laboratory (NCATS/FGL), 2020).
The campaign covered roughly 53,000 sequences. About 3,700 (7%) were called active. The sample as a whole holds a higher share of actives than the screen did. Unmarked numbers belong to inactive results.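 The calls were made as follows: active = gene knockdowns whose robust z-score for IL-1 alpha signal is at least 2 or at most -2, so actives lie on both sides; inactive = the rest.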

Experiment: Components of the Cytosolic LPS Sensing Pathway: Gene Identification via Genome-wide siRNA Screen;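 also: robust z of the log signal after scaling to non-targeting control siRNA wells of the plate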
Details: RAW264.7 macrophages, IL-1a HTRF, actives lie on both sides, screened at 100 nM (by protocol), cells primed 5 h with Pam3CSK4 first
Procedure, shortened: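 Knockdown: 100 nM siRNA, 48h, RAW264.7. Stimulation: Pam3CSK4 5 h, then LipidA via TransIT-TKO 24 h. Output: supernatant IL-1a HTRF, negative-control-normalized, log robust z-score; viability by CellTiter-Glo.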

Sequence	z-score
GGACAAAAAAAUAGAAGGATT against Rrbp1	0.344
CCCUCCGUGUUUUUAAGAUTT against Tbl2	0.176
GGAAGAGUGACCUUAAGUCTT against Arhgap30	2.29 (active)
GCAUCCAUCAAAUCAAAAUTT against Met	3.03 (active)
GGAUGUCAUCAAUGCUAUGTT against Olfr1022	-0.643
GGGUAACAUGAAAGUGAUCTT against Mybbp1a	-0.972
CCGACCCAAUUAAUGAUCATT against Tlcd2	-1.12
GGACAUUUAUCCCAUGACATT against Coro2b	0.814
CCUAUGUAUCUCAUCGCUGTT against Sox11	0.819
GACACUGUCAAAUUAUGGATT against Vmn1r74	-0.581
GCCUAUGCUCAACUUCUCGTT against Thap4	-3.31 (active)
GCAUUGUGCUUUUGACAACTT against Abca15	-0.173
GGACUGCUGGGAGAACUUUTT against Zcchc3	0.76
GGAACAUGUCUCCUGAUCUTT against Add3	-1.07
GCACGUCCUCGAUCUCUGUTT against Extl3	-0.705
CCUACUUACUCCUGUAUAATT against Adam3	1.77
GGAACCUAACAGAGAAACATT against Prpsap2	-0.166
GGCCAUGCUGAAAGUAUUUTT against Olfr561	-1.46
GCCCUCUGUGAGUAGUAAUTT against Shroom3	0.603
GGUAGUAGGAGGAAUGACGTT against Ccdc93	-0.353
CCUGGAACAUAGAUGUAUATT against Jmjd4	0.484
CGCCAAUAUGGCCAUUGACTT against Ikzf2	-0.304

Sequence	z-score
GGCGGAAAUCAAAGGAGGATT against Dnmt1	0.791
GGAGUUUGACUCAAUAUCATT against Napb	1.24
GCAACAAUGAGAGACCACATT against Htr5a	3.27 (active)
CCAGAAAACUCAGUUUGAATT against Magi3	0.518
GACAAAACUCAUUGUUCUUTT against Taf11	1.16
CCACUUCAUGAUUGAGUGCTT against Phf8-ps	-0.836
GCAUGAUAUCAGUGGCAAGTT against Itga11	-2.41 (active)
GGAGAAGCCAAAAGAAUGCTT against Xrn2	-0.76
GCACAUAUCACGCUACCUGTT against Lrrc75b	-0.0605
GGAAAAAGCACCAUUGUGATT against Gnao1	-0.819
GGAAGGUAAAUGUCUGCUCTT against Selenok	0.289
GGAAGUGCUCUGCUGUACATT against Eml6	0.655
GGAUCAUCUCCUCUACUCUTT against Olfr394	-1.84
GCAGAUUAGCUUCGUCAACTT against Top2a	-0.588
GCCAGUACUCUGCUUGUGATT against Naif1	-1.64
CCUGAACAUAAAGUUUACUTT against Catsper4	0.209
GCAAUGUGCACGAUGAUGATT against Pik3cg	-0.79
GGACCCAUUGGUCAUCAUATT against Tent5b	0.18
GGACAAGUUCUGUUGGUAUTT against Zfp275	0.121
GGAGGAGUAUGAAGAGCUGTT against Poc5	-0.0911
GCUAAACGAGUUAUUGGUGTT against Ecpas	0.829
GCAUUGUUUUUCUAUUCAGTT against Cfhr1	0.531

Sequence	z-score
GGGCUGAAGAUGACUUCAATT against Topors	5.91 (active)
GCGACAAAUCAAAAAGGCCTT against Dnajb9	-0.0942
GGUGUACCUCUGAAAAAAATT against Zbp1	-1.5
GCAGUCUUUUGGAUAGGUUTT against Ccni	0.86
CGCCUCAUCAUCUCGAUUCTT against Cnga3	-1.63
GGAGAUUGGACCACUAUGATT against Sec24d	-1.31
CCCAUCUCCUUAAAGUCAATT against Ripk3	1.32
GGGUUUGAGUGCUGUGAAGTT against Ap4s1	-2.66 (active)
GGCUAUUACCAUGGCCACUTT against Smim5	-2.85 (active)
GGACCCAUGAGGUUAACUUTT against Tbc1d22a	0.922
GGGCAGUCCGUUUCUUAACTT against Kptn	0.815
GGCUUUUUUGCCAUUGCUATT against Wnt9b	0.19
GGUGCUAAAUAAGACAAUGTT against Psma4	-1.76
GCCACUAGUGAAGACAUCCTT against Adamtsl1	-0.149
GUACCUCUACUAUUCCUUUTT against Krtap5-2	-0.13
GGUGUGCAUCAAGCGACUGTT against Cacng6	2.1 (active)
GCUACAUCGCUCUUAUAGCTT against Foxl1	0.0236
GGAGAACCCAUUAAAGAAATT against Amd1	0.408
GGGACUACCAUUUGUUAAUTT against Tktl1	0.751
GGUGCCAUUCAUCUUUCAATT against Tmprss3	1.85
GGUGCUGACUCCGACUAAATT against Nhsl1	1.2
GGUUCACAGAUGAUACCUUTT against Rab18	4.59 (active)

Sequence	z-score
UGCCUGUAAACCAACAAGGTT against Prb1	-2.04 (active)
GCCCGAAUACAGGAAGAUCTT against Hspg2	1.42
GGACAAGAAAAAGGAUUAGTT against Clptm1	-0.414
GCUUCAAAACAAACCCUUGTT against Parp11	-1.58
GGCCAUGUUCCACACAUUATT against Grm1	1.49
CCGAAUCUCUCACGUGCCATT against Rtn4r	-0.474
GGCCAUCAGUAUCAGCAAATT against Hip1r	0.547
GGAGAUGCCAGAGGUCAAATT against Gzmk	2.08 (active)
GGACUUCUUCUAUUUCAUATT against Fam20a	-0.986
GGACCUGAUCUUCAGGUUUTT against Gpc5	1.73
GGUCAGAAGGUGUGUUAUATT against Rad52	0.338
GGACUGAUGGAUCCUUCCATT against Krtcap3	-2.12 (active)
GGCCAAUAAAGACUGGUUUTT against Rps15	1.69
GCGGUUAUCUGCAUAUAGATT against Ahctf1	-2.47 (active)
CGGGAAUCCUAUCUAUCAATT against Smox	0.762
GGAUGACAAAAAUUUCAAGTT against St14	-0.283
GGCAUUGCUGACUACAAACTT against Tcn2	2.15 (active)
GGGACAGCUUUUGUGACUCTT against Raver1	-2.16 (active)
GAGUGGUUUCUAAUUCGUATT against A830031A19Rik	2.56 (active)
GGAGCAUCAUUUUAACACUTT against Tubd1	0.925
GGCUUAAGUUAGGCAAACUTT against Crtc3	-0.0675
GCCUGCUUUGGAAAAAUCATT against Akr1c12	0.209

Sequence	z-score
GGUCAACAGUUACAUCGAGTT against Vps33a	0.273
CCUGGUGCUUCGUAAUUACTT against Cyp11a1	-1.03
GGUGAGCAUGGACUAUGAUTT against Syt12	-1.09
GGACGAGAUGAACAGCCUCTT against Chkb	0.0671
GGAGACUUUGAAAAAAGACTT against Mrps31	0.5
GGGAAUUUGCUCCUGAAAGTT against Pcdhb6	-0.936
CCUGUACCCGAACAUACCATT against Fabp12	-1.06
GGAGAGUCCACUAAUACUGTT against Dmrt3	0.217
CCUAUCUCUUAGCAAAGAUTT against 2010003K11Rik	2.87 (active)
GGAGCAGCAGAAGAUCCUUTT against Olfr47	2.52 (active)
GGUCUUUAUCUACCAUGGGTT against Itga7	-1.29
GGUGUAGACUCCAACAUGUTT against Aarsd1	1.69
GGCCCAUCCCACAAUGAUATT against Atg9b	-0.998
GGGACCUUUCCUGACCUAUTT against Ppdpf	-0.362
GAGUCUUACAUCAAGAAGATT against 9230106D20Rik	0.538
GAUAAUGACCAGGCUACCATT against Magea7-ps	0.069
GGUUCAGAAGUCUAUGUCUTT against Ufsp1	0.866
GGCAUGUUCCUCAUAUGCCTT against Lrit1	-2.01 (active)
GCGUAUUACAGACAGUGACTT against Izumo1	0.023
